# Laboratory results reported in PubChem BioAssay (Tox21).
# Records with an inconclusive call do not appear. A number with no mark means an inactive call. The call rests on the fitted dose curve; in most records, active means well fitted activation curve with a large enough effect in the repeat runs; inconclusive means weak or mixed curves; inactive means no such curve, though single readings can be large or run the other way.
# Experiment: qHTS assay to identify small molecule agonists of the estrogen related receptor signaling pathway with the pleiotropic PPARgamma coactivator (PGC) (AID 1224823)
# Settings: ERR/PGC reporter cell line, luciferase agonist mode; series mostly up to 46.1 µM; activation: at the top concentration
# How it was run: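 Compounds dissolved in DMSO are added by pin tool to PGC/ERR cells that have settled for 6 h, and incubation continues 18 h at 37 C. Reporter output is measured as One-Glo luminescence.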
# On the % scale 0 is the no-effect control and ±100 the full control effect.
row,Structure (SMILES),activation [%]
1,[Li+],-2.38
2,O=C(O)C1CCCNC1 (centres undefined),3.22
3,COC(=O)C(N)Cc1ccc(Cl)cc1 (centres undefined),1.52
4,Cn1cnc2c(NCc3ccccc3)nc(NCCO)nc21,-5.2
5,N[C@H](CCCP(=O)(O)O)C(=O)O,4.79
6,CN(CCCOc1ccc(Cc2ccccc2)cc1)CCC(=O)O,-3.76
7,CC1CNCCN1S(=O)(=O)c1cccc2cnccc12 (centres undefined),27
8,NC(N)=NC(N)=Nc1ccccc1,1.25
9,CN1[C@@H](CC(=O)c2ccccc2)CCC[C@H]1C[C@H](O)c1ccccc1,2.45
10,CC[C@H](NC(=O)c1c(C)c(-c2ccccc2)nc2ccccc12)c1ccccc1,-15.7
11,Cc1cccc(C)c1OCC(N)C(C)C (centres undefined),4.11
12,CC(=O)O[C@H]1C[C@@H]2CC[C@@H]3[C@H](CC[C@@]4(C)[C@H]3C[C@H]([N+]3(C)CCCCC3)[C@@H]4OC(C)=O)[C@@]2(C)C[C@@H]1[N+]1(C)CCCCC1,-1.96
13,COc1cc(/C=C(\C#N)C(=O)c2ccc(O)c(O)c2)cc(I)c1O,7.42
14,CN1Cc2sccc2C(c2ccc(O)c(O)c2)C1 (centres undefined),6.77
